Assay outcomes from PubChem BioAssay.
Sampled rows, rich in hits. Any-hit rate of the full collection: about 4%.
CF NFkB block – blocks PAF-induced NF-kB reporter in cystic fibrosis cells; KKLEB NF-kB-GFP reporter, GFP fluorescence overnight; inhibition, % at 5 µM; 360,000 compounds, 0.86% hits; AID 588850;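 active means at least 50% inhibition at 5 µM, scaled per plate between neutral and stimulator controls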;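 further: PAF is a Pseudomonas aeruginosa culture filtrate used as stimulus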
Peg3 prom inh – reduces Peg3 promoter-driven luciferase expression in HeLa; 360,000 compounds, 1.7% hits; HeLa PEG-Prom luciferase reporter, luminescence, overnight; inhibition, % at 20 µM;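 active means inhibition of at least 50% at 20 µM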
HIF-2a inh – blocks HIF-2a reporter activity; inhibition, % at 18.8 µM; 360,000 compounds, 0.72% hits; AID 624352; 786-0 RCC cells HIF-2a reporter, luciferase luminescence, overnight;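 active means inhibition of the luminescence signal of 40% or more relative to plate controls, in a single-dose primary screen at 18.75 µM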
KKLEB tox – counter-screen for CF NF-kB inhibitors: cytotoxicity; AID 602141; 360,000 compounds, 0.36% hits; KKLEB CF airway cells viability, ATPlite luminescence, overnight; active compounds read low; cells stimulated with P. aeruginosa culture filtrate; activity change (cytotoxicity), % at 5 µM;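 active means corrected activity change at or below -50% at 5 µM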
TWEAK-Fn14 inh – blocks TWEAK-Fn14 interaction in a reporter cell assay. inhibition, % at 10 µM. TWEAK-stimulated Fn14 reporter cells, luciferase luminescence, 8 h. 360,000 compounds, 2% hits; in the data active means inhibition above about 50%
TROY NFkB inh – blocks TROY-dependent signaling in reporter cells; inhibition, % at 10 µM; Q293 LMP1-TROYcd NF-kB luciferase reporter, 4 h; 360,000 compounds, 0.98% hits;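 active means compounds whose plate-normalised and pattern-corrected inhibition of the luciferase reporter signal at the single screening dose is 50% or more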
Mdm2-MdmX confirm – Mdm2/MdmX (human) interaction inhibition, confirmed. shares compounds with HIF-2a inh. SaOS-2 split-luciferase Mdm2/MdmX complementation, luminescence. inhibition, % at 8 µM. 740 compounds, 99% hits. AID 504601;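 active means mean inhibition of the luminescence signal across two replicates at or above 26 percent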
HIF-2a inh conf – HIF-2a inhibition, single concentration confirmation; shares compounds with HIF-2a inh; 786-0 RCC cells, HIF-2a luciferase reporter luminescence, overnight; inhibition, % at 18.8 µM; 1,800 compounds, 56% hits;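 active means mean inhibition across four replicates of at least 40 percent at the single tested concentration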
HIF-1a cs – counter-screen for HIF-2a inhibitors: HIF-1a inhibition in MiaPaCa-2 cells; 1,800 compounds, 72% hits; AID 651589; MiaPaCa-2 HIF-1a luciferase reporter, desferoxamine, overnight; inhibition, % at 18.8 µM; shares compounds with HIF-2a inh;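 active means mean inhibition of the reporter signal across four replicates at the single tested dose of 50% or more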
Of the large screens only hits and unclear results are named; the others gave an inactive call (follow-up assays come after a bar, where shown).

O=C(Nc1cccc(C(F)(F)F)c1)c1cccc2c(-c3cccnc3)coc12	none
Cc1sc2ncnc(Nc3ccc(N4CCOCC4)cc3)c2c1-c1ccccc1	HIF-2a inh 45.4 | HIF-2a inh conf inactive | HIF-1a cs 79.1
CC(NS(=O)(=O)c1ccc(F)cc1)C(c1cccs1)N1CCN(C)CC1 (configuration not stated)	none
COc1ccc(C2CC(c3cccs3)=NN2C(=O)CCl)cc1OC (configuration not stated)	Peg3 prom inh 103 | Mdm2-MdmX confirm 96
CCN(CC(=O)Nc1c(F)cccc1F)C(=O)c1cc(S(=O)(=O)N(CC)CC)ccc1N1CCCCC1	HIF-2a inh 48 | HIF-2a inh conf inactive | HIF-1a cs inactive
CC(=O)c1ccc(-c2cnc3c(NC=O)cc(-c4cnn(C)c4)cn23)cc1	none
Cc1cc(C(=O)CN2C(=O)NC(CCS(C)(=O)=O)C2=O)c(C)n1C1CC1 (configuration not stated)	none
COc1ccc(Cn2c(=O)[nH]c3cc(C(=O)N4CCN(Cc5ccccc5)CC4)ccc3c2=O)cc1	none
Cc1ccc(-n2nnnc2SCC(=O)NCCC2=CCCCC2)c(C)c1	none
COc1ccc(OC)c(S(=O)(=O)N2CCN(Cc3ccccc3)CC2)c1	none
Cn1cc(C=C2C(=O)CC(C)(C)CC2=O)c2ccccc21	none
CC(C)(C)c1ccc(C(=O)N2CCCC2)s1	none
C[C@@H]1CN([C@H](C)CO)C(=O)CCCn2nncc2CO[C@H]1CN(C)S(=O)(=O)c1cccc(C#N)c1	none
O=C(CN(C(=O)CCC(=O)Nc1nccs1)c1ccc(F)cc1)NCc1ccco1	none
CCC(=O)OCCNc1cc(Sc2nc3ccccc3s2)c2nonc2c1[N+](=O)[O-]	Peg3 prom inh 99, HIF-2a inh 53 | HIF-2a inh conf inactive | HIF-1a cs 61
COc1ccc(CCN=Cc2ccccc2O)cc1OC	none
O=C(NCC(O)c1ccc([N+](=O)[O-])cc1)c1cccc(S(=O)(=O)N2CCOCC2)c1 (configuration not stated)	none
CC(C)N(Cc1cn(C)nc1-c1cccc(Cl)c1)CC1CCC(=O)N1 (configuration not stated)	none
Cc1c(NC(=O)CSc2nnc3c4ccccc4n(CCc4ccccc4)c3n2)c(=O)n(-c2ccccc2)n1C	none | Mdm2-MdmX confirm 101
COc1ccc(/C=N/NC(=O)Cn2cnc3c2c(=O)n(C)c(=O)n3C)cc1	none
COc1cc(/C=C2/CCC/C(=C\c3cc(O)c(OC)c(Cl)c3)C2=O)cc(Cl)c1O	HIF-2a inh 91, TROY NFkB inh 58 | Mdm2-MdmX confirm 103
O=C(NCc1ccco1)/C(=C/c1cccc(C(F)(F)F)c1)c1nc2ccccc2[nH]1	Peg3 prom inh 50, HIF-2a inh 41 | HIF-2a inh conf inactive | HIF-1a cs 55
COc1ccc(C(=O)/C=C/C(=O)N(CC(=O)NC2CCCCC2)Cc2cccs2)c(O)c1	Peg3 prom inh 104.8, HIF-2a inh 95.4, TWEAK-Fn14 inh 82.1 | HIF-2a inh conf 95.1 | HIF-1a cs 100.6
CCCCCN=C(N)N/N=C/c1c[nH]c2ccc(OC)cc12	Peg3 prom inh 95, HIF-2a inh 98 | HIF-2a inh conf inactive | HIF-1a cs 100
COc1cc2c(cc1OC)C(c1c(Cl)cccc1Cl)=NCC2	none
O=C(Nc1ccc(F)cc1)c1nc(S(=O)(=O)Cc2ccccc2)ncc1Cl	CF NFkB block 101.3, Peg3 prom inh 99.5, HIF-2a inh 85.7, KKLEB tox -75.3, TWEAK-Fn14 inh 79.3, TROY NFkB inh 69.2 | Mdm2-MdmX confirm 101.7 | HIF-2a inh conf 99.4 | HIF-1a cs 59.6
N#Cc1cccc(C=C(C(=O)c2ccccc2)c2ccccc2)c1	HIF-2a inh 41, TWEAK-Fn14 inh 64 (no result: CF NFkB block, Peg3 prom inh, KKLEB tox) | HIF-2a inh conf inactive | HIF-1a cs inactive
Cc1ccccc1Oc1cc(-n2ncc(Cl)c(Cl)c2=O)ncn1	CF NFkB block 96, Peg3 prom inh 105, HIF-2a inh 98, KKLEB tox -100, TWEAK-Fn14 inh 107, TROY NFkB inh 90 | HIF-2a inh conf 100 | HIF-1a cs 106
COc1cccc(CNC(=O)CCC2CCCN(C(=O)c3cccc(Cl)c3)C2)c1 (configuration not stated)	none
C#CCN(C[C@@H]1[C@@H](OC(=O)Nc2cccs2)[C@@H](OC(=O)Nc2cccs2)Cn2c(=O)ccc(=O)n21)S(=O)(=O)c1ccc(C)cc1	CF NFkB block 81, Peg3 prom inh 96, HIF-2a inh 97, KKLEB tox -60, TWEAK-Fn14 inh 108, TROY NFkB inh 73 | HIF-2a inh conf 96 | HIF-1a cs 108
O=C1Nc2ccc(Br)cc2/C1=C/C(=O)c1ccc2c(c1)OCO2	Peg3 prom inh 53, HIF-2a inh 45 | HIF-2a inh conf inactive | HIF-1a cs 95
CC(C)(C)NC(=O)CSc1nc(O)cc(=O)[nH]1	HIF-2a inh 41 | HIF-2a inh conf inactive | HIF-1a cs inactive
C=C1C(=O)[C@]23C[C@H]1CCC2[C@]1(C)CCC[C@@](C)(C(=O)O)C1C[C@@H]3O (some centres not stated)	CF NFkB block 93, Peg3 prom inh 99, HIF-2a inh 88, KKLEB tox -83, TWEAK-Fn14 inh 97, TROY NFkB inh 59 | HIF-2a inh conf 91 | HIF-1a cs 104
Nc1nc(N2CCN(Cc3ccccc3)CC2)n[nH]1	none
O=C(COC(=O)c1nc(Cl)ccc1Cl)c1ccc[nH]1	none
COCCn1nnnc1C(c1ccccc1)N1CCN(C)CC1 (configuration not stated)	none
Cc1sc2ncnc(N3CCC(C(=O)Nc4ccc(S(N)(=O)=O)cc4)CC3)c2c1C	none
CCOC(=O)c1cc(-c2ccncc2)nc2c1c(C)nn2C	none
CC(/C=C1\SC(=S)N(CCC(=O)Nc2cccc(C(=O)O)c2)C1=O)=C\c1ccccc1	none
O=C(OCn1ncc(Cl)c(Cl)c1=O)c1ccc(C(F)(F)F)cc1	Peg3 prom inh 105, HIF-2a inh 93, TWEAK-Fn14 inh 79 | Mdm2-MdmX confirm 103 | HIF-2a inh conf 60 | HIF-1a cs 104
CC1(C)CC2CC(C)(CN2S(=O)(=O)c2ccc(N)cc2)C1 (configuration not stated)	none
Cc1cccc([C@@H]2[C@@H]3C(=O)N(Cc4ccccc4)C(=O)[C@@H]3[C@]3(Cc4ccccc4)C(=O)N(c4ccc(C(F)(F)F)cc4)C(=O)N23)c1	none | Mdm2-MdmX confirm 103
Cn1c(SCC(=O)Nc2ccc(Cl)cn2)nnc1C1CC1	none
